# Laboratory results published in PubChem BioAssay (Tox21).
# Values without a mark were called inactive. Results filed as inconclusive are left out. Entries that show only a call come without a potency. Activity calls are given as the source filed them. Unless noted, calls follow the shape of the dose curve; as a rule, active = well fitted curve in the direction sought with a large enough effect in the repeat runs; inconclusive = weak or mixed curves; inactive = no such curve, though single readings can be large; an effect the other way counts as inactive or inconclusive.
# Legend:
# [1] = qHTS assay to identify small molecule antagonists of the estrogen related receptor (ERR) signaling pathway from Tox21 library - cell viability counter screen (AID 1224834); also: nearly all actives have a fitted effect of over 30% in size
# Procedure, shortened: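 Counter screen run in ERR cells (2,000 cells/well): cells pre-incubated 6 h, then treated with compounds for 17.5 h at 37 C. Fluorescence was read 30 min after CellTiter-Fluor addition.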
# [2] = molecular target: Luciferin 4-monooxygenase (Photinus pyralis) (UniProt P08659); assay: qHTS assay to identify small molecule inhibitors of firefly luciferase (AID 1224835); also: nearly all actives have a fitted effect of over 25% in size
# Chain of Luciferin 4-monooxygenase (Photinus pyralis) (P08659 whole entry, looked up): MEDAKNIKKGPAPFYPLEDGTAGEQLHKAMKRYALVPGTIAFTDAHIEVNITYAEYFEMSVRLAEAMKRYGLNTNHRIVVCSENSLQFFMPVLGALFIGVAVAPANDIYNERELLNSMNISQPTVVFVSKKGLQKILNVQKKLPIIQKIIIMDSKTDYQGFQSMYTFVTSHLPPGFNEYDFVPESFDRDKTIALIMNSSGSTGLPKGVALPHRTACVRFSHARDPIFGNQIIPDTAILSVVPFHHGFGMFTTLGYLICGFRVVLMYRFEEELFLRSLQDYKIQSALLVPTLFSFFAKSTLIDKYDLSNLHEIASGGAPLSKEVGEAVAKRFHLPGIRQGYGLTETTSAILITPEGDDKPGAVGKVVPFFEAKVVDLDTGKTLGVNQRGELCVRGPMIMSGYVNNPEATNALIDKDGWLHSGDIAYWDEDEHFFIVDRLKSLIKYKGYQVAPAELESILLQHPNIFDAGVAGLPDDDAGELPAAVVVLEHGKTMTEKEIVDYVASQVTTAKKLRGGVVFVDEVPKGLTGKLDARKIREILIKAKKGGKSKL
# Procedure, shortened: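 Inhibition of purified Photinus luciferase is measured by luminescence. Substrate levels (D-luciferin, ATP) sit at their KM values. Each compound is tested in a concentration series.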
# [3] = qHTS assay to identify small molecule agonists of the constitutive androstane receptor (CAR) signaling pathway - cell viability counter screen (AID 1224836); also: nearly all actives have a fitted effect of over 45% in size
# Procedure, shortened: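 HepG2 cells stably carrying hCAR and a CYP2B6-2.2kb reporter were plated 4 h, then given compounds at 15 concentrations plus PK11195 (final 0.75 uM). After 23 h at 37 C, viability was read by CellTiter-Fluor fluorescence.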
# [4] = qHTS assay to identify small molecule antagonists of the constitutive androstane receptor (CAR) signaling pathway - cell viability counter screen (AID 1224837); also: nearly all actives have a fitted effect of over 45% in size
# Procedure, shortened: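 CITCO at 50 nM final was added alongside compounds (15 concentrations) to double-stable hCAR/CYP2B6-2.2kb HepG2 cells. Following 23 hr at 37 C, cell viability was quantified by CellTiter-Fluor fluorescence intensity.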
# [5] = molecular target: Nuclear receptor subfamily 1 group I member 3 (Homo sapiens) (UniProt Q14994); assay: qHTS assay to identify small molecule antagonists of the constitutive androstane receptor (CAR) signaling pathway (AID 1224838); also: nearly all actives have a fitted effect of over 40% in size
# Chain of Nuclear receptor subfamily 1 group I member 3 (Homo sapiens) (Q14994 whole entry, looked up): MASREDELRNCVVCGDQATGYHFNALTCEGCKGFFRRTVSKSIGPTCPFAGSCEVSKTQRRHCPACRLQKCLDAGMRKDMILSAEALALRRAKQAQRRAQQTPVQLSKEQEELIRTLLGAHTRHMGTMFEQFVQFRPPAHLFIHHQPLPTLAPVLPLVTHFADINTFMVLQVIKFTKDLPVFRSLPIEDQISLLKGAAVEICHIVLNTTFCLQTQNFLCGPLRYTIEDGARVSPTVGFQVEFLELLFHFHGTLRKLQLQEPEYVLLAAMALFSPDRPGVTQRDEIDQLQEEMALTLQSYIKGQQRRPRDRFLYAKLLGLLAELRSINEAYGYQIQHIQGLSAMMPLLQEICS
# Procedure, shortened: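 Inhibition of CITCO-driven (50 nM final) CYP2B6 reporter expression is measured in HepG2 cells stably carrying hCAR. Fifteen compound concentrations are applied for 24 h at 37 C, followed by luciferase luminescence.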
# [6] = molecular target: Nuclear receptor subfamily 1 group I member 3 (Homo sapiens) (UniProt Q14994); assay: qHTS assay to identify small molecule agonists of the constitutive androstane receptor (CAR) signaling pathway (AID 1224839); also: nearly all actives have a fitted effect of over 15% in size; also: potency is read from the fitted curve at half-maximal effect
# Procedure, shortened: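 HepG2 cells stably expressing hCAR and a CYP2B6-2.2kb luciferase reporter were treated with compounds at 15 concentrations plus 0.75 uM PK11195 (final) for 24 h at 37 C; luminescence was read after ONE-Glo addition.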
# [7] = qHTS assay to identify small molecule antagonists of the estrogen related receptor signaling pathway with the pleiotropic PPARgamma coactivator (PGC) from Tox21 10K library (AID 1224841; call rule not given here; also: actives are mostly falling curves and most rising ones were filed inactive; nearly all actives have a fitted effect of over 50% in size)
# Procedure, shortened: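 One-Glo luminescence, measured after half an hour at room temperature, quantified reporter output of PGC/ERR cells. These had been plated at 2,000 per well, incubated 6 h, dosed with compounds in DMSO, then kept 18 h at 37 C.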
# [8] = qHTS assay to identify small molecule agonists of the estrogen related receptor signaling pathway with the pleiotropic PPARgamma coactivator (PGC) from Tox21 10K library (AID 1224842); also: nearly all actives have a fitted effect of over 15% in size
# Procedure, shortened: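 Luminescence from One-Glo (30 min, room temperature) measured after PGC/ERR cells had 18 h at 37 C with pinned compound (23 nL in DMSO). Cells had been seeded at 2,000 per well and pre-incubated 6 h.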
# [9] = molecular target: Thyrotropin receptor (Homo sapiens) (UniProt P16473); assay: qHTS assay to identify small molecule agonists of the thyroid stimulating hormone receptor (TSHR) signaling pathway (AID 1224843; calls by dose curve; also: nearly all actives have a fitted effect of over 45% in size)
# Chain of Thyrotropin receptor (Homo sapiens) (P16473 whole entry, looked up): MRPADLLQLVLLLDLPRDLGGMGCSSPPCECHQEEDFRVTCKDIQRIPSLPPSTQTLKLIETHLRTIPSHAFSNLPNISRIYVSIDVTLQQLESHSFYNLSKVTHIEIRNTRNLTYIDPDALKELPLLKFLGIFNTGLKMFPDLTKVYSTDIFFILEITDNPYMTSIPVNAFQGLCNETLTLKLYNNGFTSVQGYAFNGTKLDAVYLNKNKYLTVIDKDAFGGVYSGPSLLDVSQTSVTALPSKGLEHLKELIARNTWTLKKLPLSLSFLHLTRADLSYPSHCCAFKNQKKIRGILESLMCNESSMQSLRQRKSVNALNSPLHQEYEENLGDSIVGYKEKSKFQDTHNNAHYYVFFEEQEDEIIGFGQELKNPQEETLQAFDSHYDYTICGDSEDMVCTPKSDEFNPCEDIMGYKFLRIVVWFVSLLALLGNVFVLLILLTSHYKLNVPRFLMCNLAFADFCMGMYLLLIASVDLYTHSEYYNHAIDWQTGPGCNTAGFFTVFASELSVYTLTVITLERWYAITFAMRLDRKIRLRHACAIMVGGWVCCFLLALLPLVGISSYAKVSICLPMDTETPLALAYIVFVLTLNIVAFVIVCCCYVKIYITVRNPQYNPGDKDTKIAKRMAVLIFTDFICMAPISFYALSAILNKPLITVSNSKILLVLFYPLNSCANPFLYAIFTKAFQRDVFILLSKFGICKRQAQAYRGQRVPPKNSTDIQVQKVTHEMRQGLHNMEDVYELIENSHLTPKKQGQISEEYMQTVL
# Procedure, shortened: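 Agonist activity read as cAMP rise via d2/cryptate HTRF competition, 1 h room-temperature detection, in HEK293 cells expressing TSHR. Fifteen-point titrations, each run in triplicate, with a 30 min room-temperature incubation beforehand.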
# [10] = qHTS assay to identify small molecule agonists of the hypoxia (HIF-1) signaling pathway - cell viability counter screen (AID 1224844; calls by dose curve; also: nearly all actives have a fitted effect of over 50% in size)
# Procedure, shortened: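 In this counter screen, HRE-bla ME-180 cell viability after 17 hrs of compound exposure at 37C was read by CellTiter-Glo luminescence, multiplexed with the beta-lactamase reporter measurement.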
# [11] = qHTS assay to identify small molecule agonists of H2AX (AID 1224845; active = well fitted activation curve with a large enough effect in the signal ratio in the repeat runs, not every such curve was filed as active; the % refers to the signal ratio)
# Procedure, shortened: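 Phospho-H2AX Ser139 measured by HTRF (ex 320 nm; em 665 and 620 nm) after 24 hr antibody incubation. Compounds, 15 concentrations, 0.76% DMSO, were applied to CHO-K1 cells for 3hr at 37C before lysis.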
# [12] = qHTS assay to identify small molecule agonists of the hypoxia (HIF-1) signaling pathway (AID 1224846; active = well fitted activation curve with a large enough effect in the signal ratio in the repeat runs, not every such curve was filed as active; the % refers to the signal ratio)
# Procedure, shortened: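 ME-180 HRE-bla reporter cells; compounds in DMSO, 17 h at 37C; read-out beta-lactamase via CCF4-AM FRET.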
# [13] = qHTS assay to identify small molecule agonists of H2AX - cell viability counter screen (AID 1224847; calls by dose curve; also: top concentration of the series differs between compounds; nearly all actives have a fitted effect of over 30% in size)
# Procedure, shortened: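 Wild-type CHO-K1 cells (10% FBS medium) were plated overnight at 37C, exposed to compounds at 15 concentrations for 3 hr at 37C (0.76% DMSO final), and viability was read as CellTiter-Glo luminescence after 30 min at room temperature.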
# [14] = qHTS assay to identify small molecule antagonists of the estrogen related receptor (ERR) signaling pathway from Tox21 library (AID 1224848); also: nearly all actives have a fitted effect of over 50% in size
# Procedure, shortened: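 Luciferase luminescence (ONE-Glo, 30 min room temperature) was the read-out. Cells of the NTP-supplied ERR line, 2,000 per well, were given 6 h at 37 C before compound addition in DMSO and 18 h exposure at 37 C.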
# [15] = qHTS assay to identify small molecule agonists of the estrogen related receptor (ERR) signaling pathway from Tox21 library (AID 1224849; calls by dose curve; also: nearly all actives have a fitted effect of over 15% in size); conditions: ERR reporter cell line, ONE-Glo luciferase, 18 h; at 92.4 µM (top of the series) unless noted
# Procedure, shortened: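 Luciferase activity in ERR pathway reporter cells served as the agonist readout; exposure lasted 18 h at 37 C, with ONE-Glo detection after 30 min at room temperature.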
# [16] = qHTS RealTime-Glo MT Cell Viability Assay in HepG2 cells - 24 hour (AID 1224867); also: nearly all actives have a fitted effect of over 50% in size
# Procedure, shortened: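 Luminescence read-out: viable HepG2 cells reduce a prosubstrate to a NanoLuc substrate, giving a signal proportional to live cell number. Reads taken at 0, 8, 16, 24, 32 and 40 h of compound exposure at 37 C.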
# [17] = qHTS RealTime-Glo MT Cell Viability Assay in HEK293 cells - 32 hour (AID 1224868)
# Procedure, shortened: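 Nonlytic real-time viability readout: viable cells convert prosubstrate to NanoLuc substrate, giving luminescence proportional to live cell number. HEK293, 600 cells/well, compound added after 5 h, continuous culture at 37 C.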
# [18] = A CellTox Green Cytotoxicity Assay to monitor cytotoxicity in HEK293 cells - 0 hour (AID 1224869); also: nearly all actives have a fitted effect of over 50% in size
# Procedure, shortened: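 Real-time, in one plate: 600 HEK293 cells/well with dead-cell DNA dye, pinned compound after 5 h, 37 C incubation over 40 h; viable cells give no appreciable fluorescence.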
# [19] = qHTS assay to identify small molecule antagonists of the estrogen related receptor signaling pathway with the pleiotropic PPARgamma coactivator (PGC) from Tox21 10K library - cell viability counter screen (AID 1224840; active = well fitted cell-killing curve with a large enough effect in the repeat runs, not every such curve was filed as active; also: nearly all actives have a fitted effect of over 40% in size)
# Procedure, shortened: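 Readout: fluorescence intensity from CellTiter-Fluor after 30 min at 37 C/5% CO2. Preceded by 17.5 h treatment of PGC/ERR cells with DMSO-dissolved compounds, added 6 h post-seeding.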
structure (smiles),measurement,setting,value
COCCOCCOCCOCCOCCO,Potency,[1],inactive
same,Potency,[2],inactive
same,Potency,[3],inactive
same,Potency,[4],inactive
same,outcome,[5],inactive
same,Potency,[6],inactive
same,Potency,[7],inactive
same,outcome,[8],inactive
same,Potency,[9],inactive
same,outcome,[10],inactive
same,outcome,[11],inactive
same,outcome,[12],inactive
same,Potency,[13],inactive
same,Potency,[14],inactive
same,"activity change, positive = activation",[15],2.08%
same,outcome,[16],inactive
same,Potency,[17],inactive
same,outcome,[18],inactive
CCCCCCCCC1CCC(=O)O1 (stereo not drawn),Potency,[1],inactive
same,Potency,[2],inactive
same,Potency,[3],inactive
same,Potency,[4],inactive
same,Potency,[6],30.6 µM (active)
same,outcome,[19],inactive
same,Potency,[7],inactive
same,outcome,[8],inactive
same,Potency,[9],inactive
same,outcome,[10],inactive
same,outcome,[11],inactive
same,Potency,[13],inactive
same,Potency,[14],inactive
same,outcome,[16],inactive
same,Potency,[17],inactive
same,outcome,[18],inactive
CC(=O)NCc1c(I)c(NC(C)=O)c(I)c(C(=O)O)c1I,Potency,[1],inactive
same,Potency,[2],inactive
same,Potency,[3],inactive
same,Potency,[4],inactive
same,Potency,[6],inactive
same,outcome,[19],inactive
same,Potency,[7],inactive
same,outcome,[8],inactive
same,Potency,[9],inactive
same,outcome,[10],inactive
same,outcome,[11],inactive
same,outcome,[12],inactive
same,Potency,[13],inactive
same,Potency,[14],inactive
same,"activity change, positive = activation",[15],6.18% [at 42.5 µM]
same,outcome,[16],inactive
same,Potency,[17],inactive
same,outcome,[18],inactive
FC(F)(F)c1ccccc1-n1ccnc1,Potency,[1],inactive
same,Potency,[2],inactive
same,Potency,[3],inactive
same,Potency,[4],inactive
same,outcome,[5],inactive
same,Potency,[6],inactive
same,outcome,[19],inactive
same,outcome,[10],inactive
same,outcome,[11],inactive
same,Potency,[13],inactive
same,outcome,[16],inactive
same,Potency,[17],inactive
same,outcome,[18],inactive
O=S(=O)(O)c1ccc2cc(O)c(S(=O)(=O)O)cc2c1,Potency,[1],inactive
same,Potency,[2],inactive
same,Potency,[3],inactive
same,Potency,[4],inactive
same,outcome,[5],inactive
same,Potency,[6],inactive
same,outcome,[19],inactive
same,Potency,[9],inactive
same,outcome,[10],inactive
same,outcome,[11],inactive
same,outcome,[12],inactive
same,Potency,[13],inactive
same,outcome,[16],inactive
same,Potency,[17],inactive
same,outcome,[18],inactive
COc1ccc(OC)c(Cl)c1,Potency,[1],inactive
same,Potency,[2],inactive
same,Potency,[3],inactive
same,Potency,[4],inactive
same,outcome,[5],inactive
same,Potency,[6],inactive
same,Potency,[7],inactive
same,outcome,[8],inactive
same,Potency,[9],inactive
same,outcome,[10],inactive
same,outcome,[11],inactive
same,outcome,[12],inactive
same,Potency,[13],inactive
same,Potency,[14],inactive
same,"activity change, positive = activation",[15],-2.23%
same,outcome,[16],inactive
same,Potency,[17],inactive
same,outcome,[18],inactive
O=S(O)(O)=S,"viability change, negative = cytotoxic",[1],0.32% [at 8.39 µM]
same,"activity change, negative = inhibition",[2],1.12% [at 10.5 µM]
same,"viability change, negative = cytotoxic",[3],1.44% [at 8.39 µM]
same,"activity change, negative = cytotoxicity",[4],0.559% [at 8.39 µM]
same,"activity, negative = inhibition",[5],-2.22% [at 8.39 µM]
same,activation,[8],-0.09% [at 8.39 µM]
same,activation,[9],8.08% [at 8.39 µM]
same,"activity change, negative = cytotoxicity",[10],-1.07% [at 6.97 µM]
same,activation (H2AX phosphorylation),[11],2.44% [at 14 µM]
same,"activity change, negative = cytotoxicity",[13],0.0189% [at 14 µM]
same,"activity, negative = inhibition",[14],8.94% [at 8.39 µM]
same,"activity change, positive = activation",[15],4.43% [at 8.39 µM]
same,"activity change, negative = cytotoxicity",[16],4.23% [at 6.97 µM]
same,"activity change, negative = cytotoxic",[17],0.732% [at 6.97 µM]
same,cytotoxicity,[18],0.0066% [at 6.97 µM]
